# Test results taken from PubChem BioAssay (EPA / NIEHS).
# Calls of active or inactive are those of the source. How the source made its calls: active means hit-call score of the fitted dose curve at least 0.9, where 1 is the maximum; inactive means score below 0.9.
# Legend:
# Conditions in all cases: mRNA level, 48 h; actives raise or lower the signal
# [1] = read-out: Cytochrome P450 3A4 (Homo sapiens) (UniProt P08684); assay: LTEA_HepaRG_CYP3A4: Life Technologies and Expression Analysis (LTEA) Assay for CYP3A4 using HepaRG (AID 2283487)
# Procedure, shortened: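 CYP3A4 transcript measured by TaqMan qRT-PCR and normalized to three housekeeping genes after 48 h chemical exposure of human HepaRG cells. Top concentration 100 uM, half-log steps, 0.5% DMSO vehicle; gain or loss fitted against DMSO baseline.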
# [2] = read-out: DNA damage-inducible transcript 3 (DDIT3), DDIT3 (gene 1649); assay: LTEA_HepaRG_DDIT3: Life Technologies and Expression Analysis (LTEA) Assay for DNA damage-inducible transcript 3 (DDIT3) using HepaRG (AID 2283488)
# Procedure, shortened: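 DDIT3 transcript was quantified by qRT-PCR with ACTB/GAPDH/POLR2A normalization after 48 h chemical treatment of differentiated HepaRG cells in 0.5% DMSO. Dosing was eight-point, half-log, top 100 uM, duplicate wells. Curves fitted bidirectionally versus DMSO.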
# [3] = read-out: Pro-epidermal growth factor (Homo sapiens) (UniProt P01133); assay: LTEA_HepaRG_EGF: Life Technologies and Expression Analysis (LTEA) Assay for Epidermal growth factor (EGF) using HepaRG (AID 2283489)
# Procedure, shortened: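 HepaRG, 48 h dosing, 100 uM top, half-log x8, 0.5% DMSO. Readout: TaqMan qRT-PCR (Fluidigm array), housekeeping-normalized. Gain or loss of signal fit vs DMSO.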
# [4] = read-out: Early growth response protein 1 (EGR1) transcription factor, EGR1 (gene 1958); assay: LTEA_HepaRG_EGR1: Life Technologies and Expression Analysis (LTEA) Assay for Early growth response protein 1 (EGR1) transcription factor using HepaRG (AID 2283490)
# Procedure, shortened: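 EGR1 transcript levels quantified by qRT-PCR (Fluidigm arrays) against three housekeeping genes after 48 h chemical exposure of HepaRG cells. Eight-point half-log series topping at 100 uM, 0.5% DMSO vehicle, analyzed for gain or loss.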
# [5] = read-out: Ezrin (EZR), EZR (gene 7430); assay: LTEA_HepaRG_EZR: Life Technologies and Expression Analysis (LTEA) Assay for Ezrin (EZR) using HepaRG (AID 2283491)
# Procedure, shortened: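 HepaRG, 48 h chemical exposure, 8-pt half-log series from 100 uM, 0.5% DMSO vehicle, duplicates. Read-out: EZR mRNA by TaqMan qRT-PCR (Fluidigm array), housekeeping-normalized; bidirectional curve fit vs DMSO baseline.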
# [6] = read-out: Cytochrome P450 3A7 (Homo sapiens) (UniProt P24462); assay: LTEA_HepaRG_CYP3A7: Life Technologies and Expression Analysis (LTEA) Assay for CYP3A7 using HepaRG (AID 2283492)
# Procedure, shortened: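 Human HepaRG liver cells, 48 h post-plating, switched to serum-free induction medium and exposed in duplicate for 48 h. Dosing: 100 uM top, half-log dilutions, 8 points, 0.5% DMSO vehicle. Read-out: CYP3A7 mRNA, gain or loss fitted against DMSO baseline.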
# [7] = read-out: Fatty Acid-Binding Protein 1 (FABP1), FABP1 (gene 2168); assay: LTEA_HepaRG_FABP1: Life Technologies and Expression Analysis (LTEA) Assay for Fatty Acid-Binding Protein 1 (FABP1) using HepaRG (AID 2283494)
# Procedure, shortened: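 FABP1 expression by TaqMan qRT-PCR, normalised to three housekeeping genes, in HepaRG cells after 48 h chemical treatment. Eight-point half-log series topping at 100 uM in 0.5% DMSO, duplicates; gain or loss fitted relative to vehicle.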
# [8] = read-out: Cytochrome P450 4A22 (Homo sapiens) (UniProt Q5TCH4); assay: LTEA_HepaRG_CYP4A22: Life Technologies and Expression Analysis (LTEA) Assay for Cytochrome P450 4A22 (CYP4A22) using HepaRG (AID 2283495)
# Procedure, shortened: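 Readout is CYP4A22 transcript induction or loss, quantified by qRT-PCR and normalized to ACTB, GAPDH and POLR2A. Human HepaRG cells receive test chemicals for 48 h at eight half-log concentrations from 100 uM in 0.5% DMSO.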
# [9] = read-out: Cytochrome P450 7A1 (Homo sapiens) (UniProt P22680); assay: LTEA_HepaRG_CYP7A1: Life Technologies and Expression Analysis (LTEA) Assay for Cytochrome P450 7A1 (CYP7A1) using HepaRG (AID 2283496)
# Procedure, shortened: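 HepaRG, 48 h exposure, 8-pt half-log series from 100 uM, 0.5% DMSO vehicle, duplicates. Readout: TaqMan qRT-PCR mRNA vs three housekeeping genes; bidirectional curve fit against DMSO baseline.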
# CYP3A5 (gene 1577) = assay: LTEA_HepaRG_CYP3A5: Life Technologies and Expression Analysis (LTEA) Assay for CYP3A5 using HepaRG (AID 2283493)
# Procedure, shortened: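 mRNA levels were quantified by qRT-PCR on Fluidigm arrays and normalized to three housekeeping genes. Differentiated HepaRG cells received 48 h exposure (top 100 uM, half-log steps, 0.5% DMSO vehicle, duplicate); bidirectional fitting versus DMSO.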
# Sequence of Cytochrome P450 3A7 (Homo sapiens) (P24462 whole entry, looked up): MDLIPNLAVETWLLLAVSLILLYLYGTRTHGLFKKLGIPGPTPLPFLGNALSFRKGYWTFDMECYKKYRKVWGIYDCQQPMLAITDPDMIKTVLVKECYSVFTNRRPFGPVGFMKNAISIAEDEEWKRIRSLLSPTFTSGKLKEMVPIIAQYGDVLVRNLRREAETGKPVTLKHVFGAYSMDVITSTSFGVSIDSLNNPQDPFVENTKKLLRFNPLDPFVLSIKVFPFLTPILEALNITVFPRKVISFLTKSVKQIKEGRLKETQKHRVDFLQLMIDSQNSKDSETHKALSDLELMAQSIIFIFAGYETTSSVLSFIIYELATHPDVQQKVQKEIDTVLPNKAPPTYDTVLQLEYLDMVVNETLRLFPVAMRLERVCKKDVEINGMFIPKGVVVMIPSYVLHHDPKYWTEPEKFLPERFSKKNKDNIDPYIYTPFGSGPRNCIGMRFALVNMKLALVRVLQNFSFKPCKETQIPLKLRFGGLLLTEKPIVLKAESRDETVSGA
# Sequence of Cytochrome P450 3A4 (Homo sapiens) (P08684 whole entry, looked up): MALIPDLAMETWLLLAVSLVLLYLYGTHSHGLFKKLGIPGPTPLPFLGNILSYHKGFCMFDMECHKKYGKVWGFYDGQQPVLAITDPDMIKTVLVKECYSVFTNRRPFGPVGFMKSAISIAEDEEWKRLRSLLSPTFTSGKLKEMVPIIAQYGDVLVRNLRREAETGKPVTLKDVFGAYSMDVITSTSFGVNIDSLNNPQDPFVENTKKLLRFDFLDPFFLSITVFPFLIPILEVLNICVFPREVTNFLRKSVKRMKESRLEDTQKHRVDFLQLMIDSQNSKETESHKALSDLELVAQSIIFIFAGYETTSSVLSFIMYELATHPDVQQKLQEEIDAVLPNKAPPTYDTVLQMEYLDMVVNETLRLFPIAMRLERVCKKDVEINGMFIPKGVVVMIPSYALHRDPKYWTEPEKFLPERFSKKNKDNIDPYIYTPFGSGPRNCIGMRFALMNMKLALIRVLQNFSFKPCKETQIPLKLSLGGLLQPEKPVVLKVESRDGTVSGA
structure (smiles),measurement,setting,value
COc1ccc2c(c1)c(CC(=O)O)c(C)n2C(=O)c1ccc(Cl)cc1,outcome,[1],inactive
same,outcome,[2],inactive
same,outcome,[3],inactive
same,outcome,[4],inactive
same,outcome,[5],inactive
same,outcome,[6],inactive
same,outcome,[7],inactive
same,outcome,[8],inactive
same,outcome,[9],inactive
CN1CCN(Cc2cc(-c3ccc4[nH]c(=O)oc4c3)co2)[C@@H](c2ccc(F)cc2)C1,outcome,[1],inactive
same,outcome,[2],inactive
same,outcome,[3],inactive
same,outcome,[4],inactive
same,outcome,[5],inactive
same,AC50,[6],11.5 µM (active)
same,outcome,[7],inactive
same,AC50,[8],50 µM (active)
same,outcome,[9],inactive
CC=Cc1ccc(O)c(OC)c1,outcome,[1],inactive
same,outcome,[2],inactive
same,outcome,[3],inactive
same,outcome,[4],inactive
same,outcome,[5],inactive
same,outcome,[6],inactive
same,outcome,[7],inactive
same,outcome,[8],inactive
same,outcome,[9],inactive
Cc1nc(C)nc(N2C[C@@H](C)N(c3ccnc([C@@H](C)O)n3)[C@@H](C)C2)n1,outcome,[1],inactive
same,outcome,[2],inactive
same,outcome,[3],inactive
same,outcome,[4],inactive
same,outcome,[5],inactive
same,AC50,[6],13.8 µM (active)
same,outcome,CYP3A5 (gene 1577),inactive
same,outcome,[7],inactive
same,AC50,[8],0.682 µM (active)
same,outcome,[9],inactive
C[Si]1(C)O[Si](C)(C)O[Si](C)(C)O[Si](C)(C)O1,outcome,[1],inactive
same,outcome,[2],inactive
same,outcome,[3],inactive
same,outcome,[4],inactive
same,outcome,[5],inactive
same,outcome,[6],inactive
same,outcome,[7],inactive
same,outcome,[8],inactive
same,outcome,[9],inactive
Cc1cc(NC(=O)C(=O)O)cc(C)c1Oc1ccc(O)c2c1CCC2,AC50,[1],13.8 µM (active)
same,outcome,[2],inactive
same,outcome,[3],inactive
same,outcome,[4],inactive
same,outcome,[5],inactive
same,AC50,[6],0.0522 µM (active)
same,AC50,[7],27.9 nM (active)
same,AC50,[8],0.0307 µM (active)
same,AC50,[9],229 nM (active)
NS(=O)(=O)c1cc2c(cc1Cl)NCNS2(=O)=O,outcome,[1],inactive
same,outcome,[2],inactive
same,outcome,[3],inactive
same,outcome,[4],inactive
same,outcome,[5],inactive
same,outcome,[6],inactive
same,outcome,CYP3A5 (gene 1577),inactive
same,outcome,[7],inactive
same,outcome,[8],inactive
same,outcome,[9],inactive
CCCCCCC(=O)OCC,outcome,[1],inactive
same,outcome,[2],inactive
same,outcome,[3],inactive
same,outcome,[4],inactive
same,outcome,[5],inactive
same,outcome,[6],inactive
same,outcome,[7],inactive
same,outcome,[8],inactive
same,outcome,[9],inactive
Cc1ccc(Cl)cc1,outcome,[1],inactive
same,outcome,[2],inactive
same,outcome,[3],inactive
same,outcome,[4],inactive
same,outcome,[5],inactive
same,outcome,[6],inactive
same,outcome,[7],inactive
same,outcome,[8],inactive
same,outcome,[9],inactive
COc1cc(-c2nc(NC(=O)c3cc4cc(C)cc(C)c4n3CC(=O)O)sc2CCC2CCCCC2)c(OC)cc1Cl,AC50,[1],7.45 µM (active)
same,AC50,[2],10.9 µM (active)
same,AC50,[3],29.1 µM (active)
same,AC50,[4],42.2 µM (active)
same,AC50,[5],19.8 µM (active)
same,AC50,[6],7.24 µM (active)
same,AC50,CYP3A5 (gene 1577),9.6 µM (active)
same,AC50,[7],4120 nM (active)
same,AC50,[8],6.57 µM (active)
same,AC50,[9],4440 nM (active)
